The list is not random: actives were taken first. Their share in the collection is about 17%.
ATXN2 expr inh: Primary qHTS for Inhibitors of ATXN expression | HEK-293 ATXN2-luciferase reporter, luminescence, 24 h | Potency, µM (doses to about 57 µM), inactives show at the top dose activity change, negative = inhibition, hits mostly inhibitors | 360,000 tested, 0.72% active; also: % is scaled to controls: 0 for no effect and ±100 for the full control effect; nearly all actives have a fitted effect of over 55% in size
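qHTS (up to 57 uM final) was run with 24 h compound exposure of reporter cells at 37 °C. Each well was multiplexed: SteadyGlo luminescence measured ATXN2-luciferase expression after a fluorogenic Gly-Phe-AFC viability readout (25 uM final).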
HepG2 viability: qHTS for Inhibitors of TGF-b: Cytotox Counterscreen | Potency, µM (doses to about 46.1 µM), for inactives: top-dose activity change, negative = cytotoxicity, usual class: cytotoxic | HepG2 CAGA-GFP viability, ATP luminescence, 18 h | 410,000 tested, 0.76% active
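HepG2 CAGA-GFP cells (1000/well, DMEM with 1% FBS) received compound, then TGF-beta at 500 pg/mL final, and were incubated 18 hours at 37 degrees C. Viability was read by CellTiter-Glo luminescence. Media-only wells were set as complete cell-killing and DMSO as no toxicity.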
TDP1 cell CPT: qHTS for Inhibitors of human tyrosyl-DNA phosphodiesterase 1 (TDP1): qHTS in cells in presence of CPT | 420,000 tested, 12% active | Potency, µM (titrated, usually from 46.2 µM), without a hit: at the highest dose activity change, negative = growth inhibition, usual class: inhibitors | chicken DT40 Tdp1-/-;hTDP1 cells + 20 nM CPT, ATP luminescence, 48 h; also: % is scaled to controls: 0 for no effect and ±100 for the full control effect; nearly all actives have a fitted effect of over 55% in size
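Chicken DT40 Tdp1-/- cells complemented with human TDP1, 400 cells/well, exposed to compounds plus 20 nM camptothecin for at least 48 h at 37 C; viability read as ATP content by CellTiter-Glo luminescence.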
TDP1 cell noCPT: qHTS for Inhibitors of human tyrosyl-DNA phosphodiesterase 1 (TDP1): qHTS in cells in absence of CPT; DT40 Tdp1-/- hTDP1 cells, no CPT, ATP luminescence, 48 h; Potency, µM (top dose mostly 46.2 µM), for the others: at the highest dose activity change, negative = growth inhibition, usual class: inhibitors; 420,000 tested, 15% active; AID 686978, 2013; also: % is scaled to controls: 0 for no effect and ±100 for the full control effect; nearly all actives have a fitted effect of over 55% in size
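Compound effects on proliferation are scored in DT40 Tdp1-/-;hTDP1 cells in the absence of CPT. ATP levels (CellTiter-Glo luminescence) are recorded after a ≥48 hr, 37 °C incubation.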
ATXN viability: Viability Counterscreen for Primary qHTS for Inhibitors of ATXN expression | S2 cells (HEK-293 line with an ATXN2-luciferase reporter) viability, CellTiter-Fluor protease fluorescence, 24 h | Potency, µM (highest dose often 56.7 µM), usual class: cytotoxic | 400,000 tested, 0.49% active; also: nearly all actives have a fitted effect of over 40% in size
TGFb inhibitor: qHTS for Inhibitors of TGF-b. HepG2 CAGA-GFP TGF-b/SMAD3 reporter, GFP fluorescence, 18 h; TGF-beta stimulated, 500 pg/mL final. Potency, µM (doses to about 46.1 µM), for the others: at the top dose activity, negative = inhibition, usual class: inhibitors. 410,000 tested, 1.2% active; also: % is scaled to controls: 0 for no effect and ±100 for the full control effect; nearly all actives have a fitted effect of over 65% in size
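TGF-beta reporter screen: HEPG2 CAGA-GFP, 1% FBS, 500 pg/mL TGF-beta final, 18 h; per-cell GFP summed per well; curves fitted and categorized by class.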
* hit, by the source's call; i = inactive; ? = inconclusive; nt = no result given. Calls follow the shape of the dose curve; as a rule, active = well fitted curve in the direction sought with a large enough effect; inconclusive = small, poorly fitted or top-dose-only effect, or another doubt; inactive = no such curve, though single readings can be large; an effect the other way counts as inactive or inconclusive. Potency is read from the fitted curve at half-maximal effect.

SMILES	ATXN2 expr inh	HepG2 viability	TDP1 cell CPT	TDP1 cell noCPT	ATXN viability	TGFb inhibitor
COc1ccc2nc3ccccc3nc2c1NC(=O)c1ccc(Cl)cc1Cl	19.2%	0.1%	-15.7%	?	i	5.6%
COc1ccc(-c2noc(N3CCC(C(=O)Nc4ccc(C)c(F)c4)CC3)n2)cc1OC	10.5%	-27.2%	?	16.4µM*	i	0.7%
COc1ccc(N=C2C(=Nc3ccc(OC)cc3)N(c3ccc(N(C)C)cc3)C(=S)N2c2ccc(OC)cc2)cc1	6.3%	1.6%	0.651µM*	1.03µM*	?	-6.1%
CCN(C(=O)COC(=O)c1cc([N+](=O)[O-])ccc1N1CCOCC1)c1ccccc1	-30.9%	-2.0%	?	14.6µM*	i	-5.0%
O=C(C=CC=Cc1ccc2c(c1)OCO2)N1CCCCC1	45.9%	nt	nt	nt	nt	nt
NC(=O)CC1NC(=O)c2cc([N+](=O)[O-])cc(I)c2OCCC(C(N)=O)NC(=O)[C@@H]2CCCN2C1=O (some centres undefined)	-4.1%	-0.1%	2.5%	4.4%	i	6.6%
Cc1ccccc1CN1CCN(c2nc3ccccc3s2)CC1	13.9%	-27.0%	18.4µM*	-15.2%	i	-1.4%
CC(C)c1ccc(NC2CCCN(C(=O)c3cccnc3)C2)cc1 (centres undefined)	-20.4%	-4.5%	?	?	i	-9.3%
Cn1nc(C(C)(C)C)cc1C(=O)N1CCCCC1c1cc(C(=O)Nc2ccccc2)no1 (centres undefined)	-14.1%	-17.9%	20.6µM*	23.1µM*	i	-15.9%
COc1ccc(S(=O)(=O)Nc2ccccc2C(=O)N2CCOCC2)cc1Cl	8.9%	4.8%	1.2%	16.1%	i	-2.7%
CCOc1ccc(NC(=O)CN(C)C(=O)c2ccccc2OCCOc2ccccc2)cc1OCC	3.3%	7.4%	?	8.2µM*	i	0.0%
Cc1cccc(-n2c(SCC(=O)NCC3CCCO3)nc3ccccc3c2=O)c1C (centres undefined)	nt	-21.8%	14.6µM*	23.1µM*	i	6.8%
O=C(NCCCN1CCN(c2ccccc2)CC1)c1nnc(Cc2c(F)cccc2Cl)o1	nt	-19.1%	23.1µM*	20.6µM*	nt	-9.8%
O=C(NCCc1ccccc1)C1CCCN1S(=O)(=O)c1ccc(Cl)cc1 (centres undefined)	-13.1%	5.2%	-27.4%	?	i	7.2%
Nc1nc(-c2ccccc2)c(CCCNc2ccccc2)c(=O)[nH]1	-1.8%	-4.2%	?	?	i	-2.6%
CCn1c(-c2ccc(C)cc2)nn(CC(=O)NCCc2ccccc2)c1=S	?	-2.9%	2.91µM*	2.91µM*	i	-17.3%
O=C(CC1C(=O)NCCN1C(=O)Nc1ccc(F)cc1F)Nc1ccc(F)cc1 (centres undefined)	-0.6%	5.8%	6.5%	-23.6%	i	-16.9%
Cc1cc(C)c2oc(-c3cccc(NC(=O)c4ccc(-c5cccc([N+](=O)[O-])c5)o4)c3)nc2c1	1.6%	10.3%	nt	nt	i	24.0%
CC1(C(=O)Nc2ccc(F)cc2F)CCN1C(=O)CCC1CCCC1 (centres undefined)	-0.2%	-9.8%	?	23.1µM*	i	-25.0%
Cc1ccc(OCCC(=O)OCC(=O)NCCNC(=O)COC(=O)CCOc2ccc(C)cc2)cc1	nt	-28.3%	-8.9%	-13.9%	i	-0.1%
Cc1[nH]c2ccccc2c1CN1CCN(c2ccccn2)CC1	13.8%	-30.0%	2.31µM*	5.17µM*	i	0.0%
O=c1cc(-c2ccsc2)oc2cc(-c3ccc4c(c3)OCO4)ccc12	7.2%	16.1%	18.4µM*	?	i	13.9%
O=C(C1=C[C@@H](c2ccc3c(c2)OCO3)C[C@@H](OCCCCO)O1)N1CCN(Cc2ccc3c(c2)OCO3)CC1	-9.8%	-14.9%	?	?	i	0.9%
CCCNc1c(NS(=O)(=O)c2ccc(Br)cc2)c(=O)oc2ccccc12	-1.6%	-2.3%	6.7%	?	i	-2.8%
NC(=O)c1cccc(-c2ccnc3c2CC(C(=O)NCc2ccc(F)c(F)c2)O3)c1 (centres undefined)	-3.0%	-21.7%	4.61µM*	8.2µM*	i	7.2%
SMILES	ATXN2 expr inh	HepG2 viability	TDP1 cell CPT	TDP1 cell noCPT	ATXN viability	TGFb inhibitor
CCOc1ccc(C(=O)O/N=C(\N)c2ccccn2)cc1	nt	-64.3%	-9.4%	?	i	7.1%
CC(C)c1cc(Cn2c3ccccc3c(=O)n2C(C)Cn2cc(CCc3ccccc3)nn2)on1 (centres undefined)	nt	nt	-8.5%	-27.3%	nt	nt
COC(=O)C1(C(=O)OC)C[C@H](/C=C/c2ccccc2)N(Cc2ccccc2OC)[C@@H]1c1cccs1	nt	nt	25.9µM*	23.1µM*	nt	nt
CN1CC(=O)N(CC(=O)Nc2ccc(OCc3ccccc3)cc2)C1=O	37.0%	-9.3%	4.6%	?	i	-7.8%
CCn1nc(C)c(CN2CCCC(CNS(=O)(=O)c3ccc(OC)cc3)C2)c1C (centres undefined)	-1.0%	-3.9%	20.6µM*	?	i	13.9%
Cc1c(Cl)cccc1NC(=O)CN1C(=O)COc2ccc(S(=O)(=O)N3CCCCCC3)cc21	nt	1.0%	16.4µM*	?	nt	3.2%
O=C(Cn1cc[n+](CC(=O)c2ccccc2)c1)c1ccccc1	-6.0%	0.2%	8.2µM*	4.11µM*	i	-19.6%
CC(=O)c1ccc(S(=O)(=O)NCc2ccc(C(=O)NCC(c3ccccc3)N(C)C)cc2)cc1 (centres undefined)	30.4%	-6.3%	1.2%	-12.0%	i	-4.0%
CCOc1cc(S(=O)(=O)N2CCN(Cc3ccccc3)CC2)ccc1Br	-30.9%	25.4%	?	?	i	-83.6%
